Bioassay records deposited in PubChem by several laboratories.
HSF-1 act: increases HSF-1 driven luciferase reporter signal; activation, % at 9 µM; actives 1.7% (n = 300,000); NIH3T3-HGL HSF-1 luciferase reporter, MG132, 8 h; 100% = twice DMSO control signal; AID 504408;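 active means mean replicate activation of at least 50% with a set share of replicates each reaching 50%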;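 further: 0% = median of the neutral control wells and 100% = twice that signal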
HSF1 inhib: HSF1 inhibition | NIH3T3-HGL HSE-luciferase, MG132-induced, luminescence 8 h; hits give low values | AID 2098 | activity change, negative = inhibition, % at 7.5 µM (by protocol) | actives 0.77% (n = 300,000);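 active means more than half of replicate wells show activity change below -50%, luminescence cut by over half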;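 further: luciferase reports HSF-1 transcriptional activity via heat shock element; 0% = median of DMSO wells and -100% = zero luminescence signal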
HSP90 inh: blocks HSP90-mediated luciferase refolding in reticulocyte lysate | Rabbit reticulocyte lysate, luciferase refolding luminescence, 3 h | actives 0.91% (n = 290,000) | AID 1789 | inhibition, % at 5.6 µM;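 active means inhibition above the screen-wide mean plus 3 SD, computed separately per campaign, cut at about 16% in these data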;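 further: 0% = DMSO wells and 100% = 60 µM geldanamycin wells; inhibitors lower the luminescence because luciferase stays unfolded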
TWEAK-Fn14 inh: inhibitors of TWEAK-Fn14 interaction signaling; inhibition, % at 10 µM; actives 2% (n = 360,000); TWEAK-stimulated Fn14 reporter cells, luciferase luminescence, 8 h; in the data active means inhibition above about 50%
EBV LMP1 NFkB: Epstein-Barr LMP1 NF-kappaB reporter inhibition; LMP1-induced NF-kappaB luciferase reporter cells, luminescence; inhibition, % at 12.5 µM; actives 0.69% (n = 350,000); in the data active means inhibition above about 41%;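 further: 0% = neutral control wells and 100% = reference inhibitor control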
TROY signal inh: inhibitors of TROY-dependent NF-kB signaling. actives 0.98% (n = 360,000). Q293 LMP1-TROYcd NF-kB luciferase reporter, 4 h. inhibition, % at 10 µM;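 active means compounds whose plate-normalised and pattern-corrected inhibition of the luciferase reporter signal at the single screening dose is 50% or more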
Active calls of the source: *; ? = inconclusive; · = not tested or not shown. Rows were chosen to be rich in hits. Some 4.7% of all compounds tested hit in one or more screens of this group.

SMILES | HSF-1 act | HSF1 inhib | HSP90 inh | TWEAK-Fn14 inh | EBV LMP1 NFkB | TROY signal inh
Cc1ccc(NC(=O)CN(C)C(=O)Cc2ccc(Cl)c(Cl)c2)cc1 | 14 | 3 | -1 | -15 | -6 | -36
C=CS(=O)(=O)c1ccc(Oc2ccc(S(=O)(=O)C=C)cc2)cc1 | -92 | -93* | 14 | 102* | ? | 63*
CS(=O)(=O)CCC(C(=O)Nc1ccc2c(c1)OCO2)N1Cc2ccccc2C1=O (stereo not given) | 3 | 1 | 1 | -39 | 60* | -35
O=C(Nc1ccc(Cl)cn1)c1ccc2c(Cl)c3c(nc2c1)CCC3 | -62 | ? | -3 | 51* | 0 | 60*
CC(C)c1ccc(Nc2ncc3c(n2)CCN(C(=O)Nc2ccc(F)c(Cl)c2)C3)cc1 | · | · | · | 78* | · | 65*
CCOC(=O)c1cc2c(c(CSc3nc4ccccc4c(=O)n3Cc3ccco3)c1)OCOC2 | 58* | 17 | -2 | -31 | -2 | 0
O=S(=O)(O)c1ccc(O)c2cc(Nc3ccccc3)ccc12 | · | · | · | 79* | 15 | -3
Cc1[nH]nc2c1C(c1ccco1)C(C#N)=C(N)O2 (stereo not given) | -9 | 8 | -3 | -2 | -6 | -19
Cn1c(-c2ccccc2F)cc2onc(-c3ccccc3)c2c1=O | · | · | · | 73* | -26 | 66*
O=C(CN1C(=O)c2ccccc2S1(=O)=O)c1ccc(F)cc1 | -43 | -37 | 2 | 91* | 69* | 73*
O=C1CC(c2ccc(O)cc2)Oc2cc(O)cc(O)c21 (stereo not given) | 9 | -2 | -3 | -6 | 3 | -30
O=C(Nc1ccc(F)c(Cl)c1)Nc1nnc([C@@H]2O[C@H](CO)[C@@H](O)[C@H]2O)s1 | · | · | · | 34 | · | 14
CCOC(=O)/C(=C/c1ccc(N2CCC(c3ccccc3)=N2)cc1)C(C)=O | 33 | 22 | 3 | 26 | 94* | 30
CN(C)C(=O)c1cc2c(c(-c3cccc(-c4ccccc4F)c3)n1)[C@@H](CCO)N(S(C)(=O)=O)C2 | · | · | · | 0 | · | -7
Cc1ccc2cc(/C=C/C(=O)c3ccco3)c(Cl)nc2c1 | 119* | 68 | 0 | 18 | · | -18
O=C(Nc1ccccc1)OCCN1CCN(Cc2ccccc2)CCC1=O | 0 | 2 | 2 | -7 | -4 | 16
COc1cccc(-c2cnc(C(O)c3ccccc3)[nH]2)c1 (stereo not given) | · | · | · | 63* | · | 57*
O=C1NC[C@@H](CCCCN2C[C@H](Cc3ccccc3)N(CC3CCCCC3)C(=O)C2=O)N(Cc2ccccc2)C1=O | · | · | · | 22 | · | 9
COc1ccc2c(c1)CCO[C@]21O[C@H](CCO)C[C@H](O)[C@H]1O | · | · | · | 10 | 4 | 0
CCOC(=O)c1cccc(NC(=O)c2cnc3ccccc3n2)c1 | -1 | 7 | 4 | -29 | -13 | -34
O=C1C(Cl)=C(Nc2ccc(O)cc2)C(=O)c2ccccc21 | 15 | 11 | 6 | 9 | 61* | 64*
Cn1cc(C(=O)c2ccc(Cl)cc2)cc1-c1nc2ccccc2n1C | 7 | 2 | 0 | 52* | 1 | 57*
C/C=C1\COC(C(=O)NCc2cccc(OC)c2OC)(C(F)(F)F)C=C1C=C1CCCCC1 (stereo not given) | 69* | 56 | · | -1 | 10 | 3
CCc1nc(N2CCN(C(=O)c3ccccc3)CC2)c2c3c(sc2n1)CCCC3 | 0 | 5 | 2 | 28 | 7 | 32
O=C1CNC(=S)N1c1nc(-c2ccccc2)cs1 | 52* | 26 | -3 | -9 | -17 | -36
SMILES | HSF-1 act | HSF1 inhib | HSP90 inh | TWEAK-Fn14 inh | EBV LMP1 NFkB | TROY signal inh
O=C(Nc1ccc(F)cc1F)N1CCCN(c2ccc([N+](=O)[O-])cn2)CC1 | 2 | -3 | 4 | -16 | 6 | 17
CNc1cncc(-c2ccc(OC)cc2OC)n1 | · | · | · | 0 | · | 1
CC(O)(c1ccc(F)c(F)c1)c1nc(-c2cc(F)cc(F)c2)cs1 (stereo not given) | · | · | · | 0 | · | 4
O=c1cc(-c2ccccc2)c2ccc(O)cc2o1 | -58 | -51* | · | 4 | 5 | -7
O=C(Cc1ccccc1)Nc1ncnc2c1C(c1ccccc1)c1c(ccc3ccccc13)O2 (stereo not given) | · | · | · | 51* | 13 | 39
Cc1ccsc1C(=O)OCc1nnc(-c2ccccc2)o1 | · | · | · | -9 | -19 | -30
CC1(C(=O)Nc2ccc3c(c2)OCCO3)CCC(=O)N1C1CC1 (stereo not given) | · | · | · | 1 | · | 9
O=C(COC(=O)c1ccccc1NS(=O)(=O)c1cccs1)NC1CCCCC1 | 12 | -2 | 0 | 2 | -5 | 28
Cn1c(N=NC(=O)c2ccccc2)c(O)c2ccccc21 | 34 | 14 | 8 | 69* | 36 | 39
COc1ccc(/C=N/NC(=S)Nc2cccc(C(=O)O)c2)cc1 | -30 | -28 | 10 | 50* | 25 | -39
COC(=O)c1ccc(-c2nc(CN3CCN(C(=O)c4ccco4)CC3)c(C)o2)cc1 | · | · | · | -1 | -2 | -8
COc1cc(NC(=O)[C@H]2O[C@@H](n3ccc(N)nc3=O)[C@H](O)[C@@H]2O)cc(OC)c1OC | · | · | · | -2 | · | -8
O=C(Nc1ccc(N2CCN(C(=O)c3ccccc3F)CC2)cc1)c1cncc(Br)c1 | -12 | -21 | 0 | 64* | 21 | 64*
CCn1c(Cc2ccccc2)nnc1SCC(=O)Nc1ccccc1O | 51* | 16 | -2 | 26 | 1 | 7
Fc1ccccc1-c1ccc(/C=N/Nc2nc3ccccc3[nH]2)o1 | 384* | 379 | -2 | -22 | -19 | -74
CC12CCC(=O)C=C1CCC1C2CCC2(C)C(c3csc(N)n3)CCC12 (stereo not given) | · | · | · | 57* | 21 | 51*
O=S(=O)(c1cccs1)N1CCN(CCOc2ccc(Cl)cc2)CC1 | · | · | · | 19 | 9 | 30
CCOC(=O)c1cc(NC(=O)Nc2ccccc2Cl)c(C)nc1C | -3 | 2 | 0 | 5 | -6 | 17
COc1ccc(/C=C2\SC(=S)N(CCCC(=O)Nc3cccc(C(=O)O)c3)C2=O)cc1OC | -8 | -9 | -1 | 8 | 2 | 26
Cc1cc(S(=O)(=O)N2CCN=C2c2ccccc2)c(C)cc1Cl | -72 | -63* | 1 | -13 | -3 | 1
Cc1ccc(C(NC(=O)C2CCN(CCOc3ccccc3)CC2)c2ccccn2)cc1 (stereo not given) | · | · | · | 10 | · | -2
